Structures are written as SMILES. This is part of a sample that, as a whole, favours compounds with a hit. Of some 83,000 tested, about 20% had one in any assay.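 For each line, cells grew in 96-well plates with the test compound present at a single concentration for 48 hours.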 A number with no mark means an inactive call. Activity calls are given as the source filed them. Rule for the calls: active = growth percent below 10; inactive = the rest.

Among the test systems are NCI-H23 lung; NCI-H226 lung; NCI-H322M lung; HOP-62 NSCLC; NCI-H460 lung; HOP-92 NSCLC; A549/ATCC NSCLC; 786-0 renal; COLO 205 colon; NCI-H522 lung.
Holding throughout (experiment): NCI-60 one-dose screen, 48 h (100 = growth as untreated, 0 = no growth, -100 = all killed)
Conditions in all cases: 10 µM unless noted

For `COC1=CC(c2ccc[nH]2)=N/C1=C\c1[nH]c(C)c(C(=O)CCCCC(=O)Oc2ccc3c(c2)CCC2C3CC[C@]3(C)[C@@H](O)CC[C@@H]23)c1C` (some centres not stated), the growth in the assay with NCI-H23 lung is 73.3%; in the assay with NCI-H226 lung it was 61.5%; in the assay with NCI-H322M lung, 62.9%; in the assay on HOP-62 NSCLC, 68.4%; in the assay with NCI-H460 lung, 29.6%; in the assay on HOP-92 NSCLC it was 30.4%. Also, the growth with A549/ATCC NSCLC is 52.6%; with 786-0 renal, 66.1%.

Take `CCc1c(C(=O)Nc2ccc3ccccc3c2)[nH]c(C)c1C(C)=O`: the growth was 85.8% in the assay with NCI-H23 lung; 95.7% in the assay with NCI-H226 lung; 98.9% with NCI-H322M lung; 96.1% in the assay on HOP-62 NSCLC; 101% in the assay with NCI-H460 lung; 92.3% with HOP-92 NSCLC. Also, the growth with A549/ATCC NSCLC was 89.6%; in the assay on 786-0 renal, 104%; in the assay with COLO 205 colon, 111%.

`c1ccc(CCn2nnc3c(Nc4ccc(N5CCOCC5)cc4)ncnc32)cc1`: the growth in the assay with NCI-H23 lung was 102%; in the assay on NCI-H226 lung, 90.2%; in the assay on NCI-H322M lung, 106%; in the assay with HOP-62 NSCLC it was 91.1%; in the assay with NCI-H460 lung, 89%; with HOP-92 NSCLC, -2.53% (active). In addition, the figures for the growth in the assay with A549/ATCC NSCLC, with 786-0 renal and in the assay with COLO 205 colon were 74.1%, 87.1% and 90.1%, respectively.

Regarding `COc1ccc(-c2nc(-c3nc4ccc(F)cc4[nH]3)cc3c2[nH]c2ccccc23)cc1`, the growth in the assay on NCI-H23 lung is 53.3%; in the assay with NCI-H226 lung it was 70.6%; with NCI-H322M lung, 19%; in the assay with HOP-62 NSCLC it was 48.7%; in the assay with NCI-H460 lung it was 10.5%; in the assay with HOP-92 NSCLC, 31.8%. The growth in the assay on A549/ATCC NSCLC is 14.3%; in the assay with 786-0 renal, 63.2%; in the assay on COLO 205 colon, 44.1%.

Regarding `Clc1ccc2c(c1)NC1(CCSc3ccccc31)n1nccc1-2` (configuration not stated), the growth in the assay on NCI-H23 lung was 98.5%; in the assay on NCI-H226 lung it was 92.5%; with NCI-H322M lung, 95.1%; in the assay on HOP-62 NSCLC, 112%; in the assay on NCI-H460 lung, 103%; with HOP-92 NSCLC, 91.6%. Also, the growth with A549/ATCC NSCLC was 90%; in the assay with 786-0 renal it was 96.9%; with COLO 205 colon, 114%.

For the compound `COc1cc(OC)c(C(=O)/C=C/c2ccc(C#N)cc2)c(OC)c1`, the growth in the assay on NCI-H23 lung was 20.1%; in the assay with NCI-H226 lung it was 28.9%; in the assay with NCI-H322M lung it was 17.3%; in the assay on HOP-62 NSCLC, 13.6%; in the assay on NCI-H460 lung, -3.34% (active); with HOP-92 NSCLC it was 12.8%. In addition, the growth in the assay with A549/ATCC NSCLC was 7.11% (active); in the assay with 786-0 renal it was 10.6%; in the assay on COLO 205 colon, 9.97% (active).

`COc1ccc(NC(=O)CSc2nc3ccccc3c(=O)n2Cc2cc(OC)c(OC)c(OC)c2)cc1`: the growth with NCI-H23 lung was 92.5%; in the assay with NCI-H226 lung, 88.3%; with NCI-H322M lung, 94.5%; with HOP-62 NSCLC, 91.4%; with NCI-H460 lung, 101%; in the assay on HOP-92 NSCLC it was 58.8%. In addition, the values for the growth in the assay on A549/ATCC NSCLC, in the assay with 786-0 renal and in the assay on COLO 205 colon were 99.3%, 92.5% and 107%, respectively.

Consider `Cc1cc(Nc2nc(-c3ccncc3)nc3ccccc23)n[nH]1`, for which the growth in the assay with NCI-H23 lung was 80.2%; in the assay on NCI-H226 lung, 79.1%; in the assay with NCI-H322M lung, 75.7%; in the assay with HOP-62 NSCLC, 95.1%; in the assay with NCI-H460 lung, 66.1%; in the assay with HOP-92 NSCLC, 54.9%. Moreover, the figures for the growth in the assay on A549/ATCC NSCLC, in the assay on 786-0 renal and in the assay with COLO 205 colon were 41.9%, 48.2% and 31.7%, respectively.

As to `Cc1cc(C(=O)CSc2nc3ccccc3c(=O)[nH]2)c(C)n1C`, the growth with NCI-H23 lung is 97.7%; with NCI-H226 lung, 97.8%; in the assay on NCI-H322M lung it was 100%; in the assay with HOP-62 NSCLC, 93.5%; with NCI-H460 lung, 113%; in the assay with HOP-92 NSCLC, 73.1%. In addition, the growth in the assay with A549/ATCC NSCLC is 43.2%; with 786-0 renal, 91.9%; in the assay with COLO 205 colon, 109%.

For the compound `CC1Cc2c(N(C)C)ncnc2N(C)c2ccc(O)cc21` (configuration not stated), the growth in the assay on NCI-H23 lung is 92.8%; in the assay on NCI-H226 lung it was 104%; with HOP-62 NSCLC, 72.8%; in the assay with NCI-H460 lung, 97.7%; in the assay with HOP-92 NSCLC, 81.2%; in the assay with NCI-H522 lung it was 49.1%. Besides, the results for the growth in the assay with A549/ATCC NSCLC and in the assay with 786-0 renal were 85.1% and 81.4%, respectively.

For the compound `CCC1CCc2nc3sc(C(=O)Nc4ccccc4C)c(N)c3cc2C1` (configuration not stated), the growth with NCI-H23 lung was 51.1%; with NCI-H226 lung, 62.7%; with NCI-H322M lung, 56.5%; in the assay with HOP-62 NSCLC, 54.5%; in the assay on NCI-H460 lung, 31.5%; with HOP-92 NSCLC, 41.9%. In addition, the growth with A549/ATCC NSCLC is 41.2%; with 786-0 renal it was 50.6%; in the assay on COLO 205 colon, 17%.

Source of the values: PubChem BioAssay (NCI).
